Cruzain Triton – cruzain (T. cruzi) inhibition with detergent | 0.43% of 200,000 active | purified cruzain, Z-FR-AMC fluorescence, 0.01% Triton | AID 1478 | Potency, µM, actives largely listed as inhibitors | P25779; further: nearly all actives have a fitted effect of over 40% in size
Target sequence (P25779 123-467 limits assumed): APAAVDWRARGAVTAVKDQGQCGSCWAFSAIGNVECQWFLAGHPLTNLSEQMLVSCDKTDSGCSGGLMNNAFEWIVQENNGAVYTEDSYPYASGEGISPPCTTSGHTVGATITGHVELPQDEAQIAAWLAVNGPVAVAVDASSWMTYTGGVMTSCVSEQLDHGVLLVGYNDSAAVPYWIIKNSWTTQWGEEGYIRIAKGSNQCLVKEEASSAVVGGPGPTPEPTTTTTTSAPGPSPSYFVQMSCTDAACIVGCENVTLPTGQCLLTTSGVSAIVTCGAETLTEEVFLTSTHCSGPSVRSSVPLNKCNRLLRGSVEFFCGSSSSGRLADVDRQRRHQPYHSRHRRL
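In this qHTS format, compounds are incubated with 1.5 nM cruzain for 15 min at room temperature before 2 uM Z-FR-AMC is added. Release of AMC is followed at 360/450 nm, and progress is taken as the 60 s fluorescence difference.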
NS1 inh – influenza NS1 inhibition | AID 2326 | Potency, µM (series often up to 46.1 µM) | 0.4% of 270,000 active; calls by dose curve; further: actives are rising curves; nearly all actives have a fitted effect of over 50% in size
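Growth recovery, yeast-based: influenza A NS1 expressed in S. cerevisiae causes slow growth, and suppressors are detected by OD600. The parent strain without NS1 is used as positive control.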
Cruzain noTriton – blocks cruzain activity in detergent-free assay. purified cruzain, Z-FR-AMC fluorescence, no detergent. Potency, µM, hits mostly inhibitors. 2.3% of 200,000 active. AID 1476; further: nearly all actives have a fitted effect of over 40% in size
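Purified cruzain at 1.5 nM, pre-incubated 15 min with compound at room temperature in 100 mM sodium acetate pH 5.5, 5 mM DTT, 0.00005% Triton X-100. Reaction started with 2 uM Z-FR-AMC; AMC fluorescence increase over 60 s gives rate.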
Numbers stand for hits; . = inactive; ? = inconclusive; / = not tested or not shown; ! = a repeat was not active. Only a selection was taken, and hits are over-represented in it overall. Unless noted, the call rests on the fitted dose curve; in most records, active means well fitted curve in the direction sought with a large enough effect; inconclusive means small, poorly fitted or top-dose-only effect, or another doubt; inactive means no such curve, though single readings can be large; an effect the other way counts as inactive or inconclusive.

SMILES	Cruzain Triton	NS1 inh	Cruzain noTriton
COc1ccc(NC(=O)C2=CC(c3ccc(OC)cc3)=NS(=O)(=O)N2C)cc1	/	.	/
O=C(CSc1ncnc2scc(-c3ccccc3)c12)N1CCN(c2ccccc2F)CC1	.	?	32µM
COc1cccc(NC(=O)N2CCN3CCCCC3C2)c1 (stereo not given)	.	/	.
Cc1ccc(NC(=O)c2cnc(SCC(=O)N3CCCc4ccccc43)n(C)c2=O)cc1C	.	/	.
Cc1cccc(-n2c(CNC(=O)c3cccc(F)c3)nnc2SCC(=O)Nc2ccccc2F)c1	.	/	?
Cc1ccc(N(CC(=O)N/N=C/c2cc(C)n(-c3ccccc3)c2C)S(C)(=O)=O)c(C)c1	.	.	.
CCOC(=O)c1c(NC(=O)CSc2c[nH]c3ccccc23)sc2c1CCCC2	.	.	25µM
O=C(/C=C/Nc1ccc(F)cc1)c1ccc(Br)cc1	/	.	/
CC[C@@H]1Cn2c(c3nc(-c4ccccc4)nc-3n(C)c2=O)N1	.	/	.
COc1ncc2nc(-c3ccccc3)c(=O)n(C3CC3)c2n1	.	/	.
N#C/C(=C(/O)CSc1ccccn1)c1nc2ccccc2s1	/	.	/
Fc1ccc2[nH]c3c(NCCN4CCOCC4)ncnc3c2c1	?	.	20µM
COc1ccc(CCNC(=O)Cc2c(C)c3c(cc(C)c4c(C)coc43)oc2=O)cc1	.	/	.
Cc1ccc(CNC(=O)/C=C/c2ccccc2Cl)cc1	.	.	.
CS(=O)(=O)N1CCC2(CC1)CN(c1ncccn1)C2	.	/	16µM
COc1ccc2[nH]cc(CCNc3ncnc4ccc(-c5ccc6c(c5)OCO6)cc34)c2c1	.	/	31.6µM
c1csc(Cc2nn3c(-c4n[nH]c5c4CCC5)nnc3s2)c1	.	.	?
O=C(Nc1ccccc1C(=O)OCc1cc(=O)n2ccsc2n1)c1cccc(F)c1	.	/	.
COC(=O)c1sccc1NC(=O)c1cc(-c2cccc(C)c2)nc2ccccc12	.	.	10µM
COc1cccc(-c2coc3ccc(Br)cc3c2=O)c1	.	/	.
COc1cccc(CNC(=O)c2cc(S(=O)(=O)N3CCCCC3)c[nH]2)c1	.	.	.
CCOc1ccc(S(=O)(=O)Nc2ccc(C(=O)N/N=C/c3c(C)nn(-c4ccccc4)c3N3CCCC3)cc2)cc1	.	.	?
O=C(Nc1ccc(C(=O)N2CCN(c3ccc(Cl)cc3)CC2)cc1)c1nsc2ccccc12	.	/	.
Cc1ccc2c(c1)sc1nc(=O)n(-c3ccc(Cl)c(Cl)c3)c(=O)n12	.	.	20µM!
CC(=O)N1CCc2cc(Br)cc(S(=O)(=O)CCC(=O)N3CCN(c4ccc(F)cc4)CC3)c21	.	/	?
SMILES	Cruzain Triton	NS1 inh	Cruzain noTriton
CC(C)OC(=O)/C(=C/c1ccc2c(c1)c1ccccc1n2C)NC(=O)c1ccccc1	.	.	.
COc1cccc(NC(=O)Cn2cc(C#N)c3ccccc32)c1	.	.	.
O=c1cc(N2CCN(c3ccccc3F)CC2)[nH]c(=O)n1-c1ccc(Br)cc1	.	.	25µM
O=C(CSc1nncn1-c1ccccc1)Nc1cc(Cl)cc(Cl)c1	.	.	25µM
COc1cc2c(cc1OC)C(c1ccc(Cl)cc1)N(c1cccc(C#N)c1)C(=O)C2 (stereo not given)	.	/	?
CCOc1ccc(N=Nc2ccc(O)c3ncccc23)cc1	/	.	/
Cc1cn2c(=O)cc(COC(=O)c3cccc(NC(=O)c4ccc(C(C)(C)C)cc4)c3)nc2s1	.	/	.
CCOc1ccccc1N1CSC2=C(C#N)C(c3c(OC)ccc4ccccc34)CC(=O)N2C1 (stereo not given)	.	?	16µM
CCOc1ccccc1Nc1nnc(SC(C)C(=O)Nc2nc(-c3ccccc3)cs2)s1 (stereo not given)	.	.	7.9µM
COc1ccc(-c2n[nH]c(=S)n2/N=C/C=C\c2ccccc2OC)cc1	.	.	.
CCOC(=O)c1c(C)[nH]c(C)c1S(=O)(=O)N1CCCC(C(=O)N2CCN(c3cccc(Cl)c3)CC2)C1 (stereo not given)	.	/	?
COc1cccc(Nc2nc(-c3ccc4c(c3)OCCO4)cs2)c1	.	.	25µM
COc1cccc(C2CC(c3ccccc3Cl)Nc3ncnn32)c1 (stereo not given)	/	.	/
COc1c(C=O)c(=O)[nH]c2c(OC)cccc12	.	/	.

Source: PubChem BioAssay
